# Screens: PubChem BioAssay, several laboratories
# AI-2 QS mod = modulators of Vibrio harveyi AI-2 quorum sensing system | hit rate 0.4% among 300,000 | activity change, % at 7.5 µM | AID 2094 | Vibrio harveyi JMH597 AI-2 luminescence/OD600 ratio, 9 h; active compounds read low; strain lacks LuxN and CqsS sensors; 0 = neutral-control median; in the data active = activity change below about -75%, passing the limit was not always enough;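 note: luminescence divided by OD600 gain over 9 h not by final OD600 alone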
# NR3A LBD binder = modulates the human NR3A ligand-binding domain; hit rate 2.5% among 340,000; Tm shift relative to glycine control, % at 25 µM; NR3A LBD differential scanning fluorimetry, Tm shift; 0% = protein alone, 100% = glycine-bound protein;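 active = melting temperature shift of at least 10% of the positive control shift, at one fixed dose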
# Cardio protect = myocardial damage modulation in H9c2 cells | H9c2 cardiomyocytes, H2O2 injury protection, ATPLite, 2 h | protection from H2O2 cell death, % at 20 µM | hit rate 0.63% among 360,000 | AID 588492;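 active = compounds giving at least 50% protection of heart cells from peroxide-induced death in the single-dose screen, raw or plate-pattern-corrected value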;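 note: 0% = DMSO wells with peroxide and 100% = DMSO wells without peroxide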
# AHR act = activates the human aryl hydrocarbon receptor; P35869; AHR-responsive luciferase reporter cells, luminescence; activation, % at 5 µM; hit rate 2.5% among 320,000; in the data active = activation above about 47%;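 note: 0% = vehicle wells and 100% = reference agonist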
# Mot1-301 SUMO = inhibitors of SUMOylation pathway: yeast Mot1-301 growth rescue; S. cerevisiae Mot1-301 growth rescue, ATP luminescence, 38.5C; percent above DMSO median, 100 means doubled; growth rescue, % at 18.8 µM; hit rate 1% among 320,000; AID 2716;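 active = every valid replicate shows activation above 250% relative to neutral control wells; inactive = the rest, any valid replicate at or below 250%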;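 note: OY570 slx delta 5 strain wells were the positive control but not used for scaling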
# NTR1 ag = agonists of human neurotensin receptor NTR1. hit rate 0.17% among 330,000. NTR1-U2OS beta-arrestin-GFP spot imaging, agonist mode. activation, % at 20 µM. P30989;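 active = activation at or above 40% of the spot to cytoplasm intensity ratio, with at least 20 cells analyzed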;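 note: 0% = DMSO without peptide and 100% = 100 nM NTR1 peptide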
# Target sequence (P30989 whole entry, looked up): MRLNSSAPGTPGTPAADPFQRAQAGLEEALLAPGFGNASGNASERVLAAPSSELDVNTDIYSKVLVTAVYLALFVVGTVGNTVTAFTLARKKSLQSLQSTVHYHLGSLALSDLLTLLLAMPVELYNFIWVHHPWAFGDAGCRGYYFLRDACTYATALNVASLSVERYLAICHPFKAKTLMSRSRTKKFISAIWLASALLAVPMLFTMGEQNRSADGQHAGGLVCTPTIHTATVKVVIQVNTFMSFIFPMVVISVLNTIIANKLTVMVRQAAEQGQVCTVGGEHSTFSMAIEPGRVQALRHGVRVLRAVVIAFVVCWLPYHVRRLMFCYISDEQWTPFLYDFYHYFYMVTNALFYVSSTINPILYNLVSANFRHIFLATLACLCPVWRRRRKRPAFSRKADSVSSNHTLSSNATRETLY
# * marks the source's active call; other numbers are inactive results; . = no result given. Most compounds without a hit are left out; they make up all but 6.2% or so of the library.
SMILES,AI-2 QS mod,NR3A LBD binder,Cardio protect,AHR act,Mot1-301 SUMO,NTR1 ag
O=C(Nc1cnn(C23CC4CC(CC(C4)C2)C3)c1)c1cnn2c(C(F)(F)F)cc(-c3ccco3)nc12,16.4,-3.1,31.7,13.8,17.2,11.3
COc1ccc(S(=O)(=O)N2CCC(C(=O)NCCC(=O)NCc3cccnc3)CC2)cc1,.,.,6.3,.,.,.
CCN(CC)Cc1c(C(=O)N/N=C/c2ccccn2)nnn1-c1nonc1N,10.1,2.4,15.1,6.6,20.8,0.2
COc1ccc(NS(=O)(=O)c2cc(NC(=O)CCc3ccccc3)ccc2N2CCOCC2)cc1,.,-6.2,0.5,.,.,.
COc1ccc(-c2nnc3sc(-c4ccccn4)nn23)cc1,25.9,.,.,-7.9,417.9,1.9
O=C(CCc1nc2ccccc2c(=O)[nH]1)Nc1ccc(F)cc1,8.5,-1.1,62.1*,0.6,-4.1,1.1
CC(C)(C)C(=O)NCCN1CCN(C(=O)C(C)(C)C)CC1,2.6,673.0*,6.5,1.9,-7.6,-0.3
COc1ccc(CNC(=O)COC(=O)c2ccc(S(=O)(=O)NCc3ccco3)cc2)cc1,.,0.3,-3.8,0.7,11.2,-1.0
O=C(N/N=C/c1cccc(O)c1)c1cc(-c2ccc3c(c2)OCO3)n[nH]1,19.3,31.6*,76.5*,117.0*,-14.3,-1.1
COc1ccc(C)cc1NC(=O)c1ccccc1NS(=O)(=O)c1ccc(Cl)s1,22.8,16.8*,-23.9,-0.7,20.4,13.0
Oc1ccc(-c2cn3c(n2)SCC3)cc1,11.7,36.7*,-7.0,65.3*,-12.3,-0.1
Cc1ccc(S(=O)(=O)N2CCCC2)cc1C(=O)Nc1ccc(-n2cnnn2)cc1,.,-0.2,-6.5,-1.1,-4.6,-1.6
COCOCCn1cc(CN2CCS(=O)(=O)N(Cc3ccc(-c4ccc(OC)cc4)cc3)C(C(C)C)C2=O)nn1 (centres undefined),.,.,0.3,.,.,.
Cc1c(Cl)c([N+](=O)[O-])nn1Cc1ccc(C(=O)N/N=C\c2cccc(Br)c2)o1,36.2,0.3,7.5,55.4*,-18.8,0.8
Cc1ccc(C)c(-c2nc3cc(N)ccc3o2)c1,24.1,-0.4,-2.6,-3.2,-2.4,3.1
COc1ccc(N/C=C(\C#N)c2nc3ccccc3n2C)c(OC)c1,41.8,-1.9,49.5*,109.3*,0.4,11.7
CC1ON=C(c2ccccn2)N(Cc2ccc3c(c2)OCO3)C1=O (centres undefined),.,.,0.4,.,.,.
O=C(CSc1ccc(Br)cc1)Nc1ccc(N2CCOCC2)cc1,12.0,1.2,5.8,0.8,0.5,0.5
Cc1ccc2[nH]c(O)c(N=Nc3nc4ccccc4s3)c2c1,7.6,-2.2,28.0,16.3,3.8,-0.7
O=C(N/C(=C\c1cccnc1)C(=O)N1CCC(O)CC1)c1ccccc1,1.8,-3.0,4.5,4.6,-8.6,-3.3
O=c1oc2cc(OCc3ccc(F)cc3F)ccc2cc1-c1ccc2ccccc2n1,8.4,.,.,97.4*,2.4,0.6
Cn1ccsc1=NC(=O)c1ccc(S(C)(=O)=O)c([N+](=O)[O-])c1,53.8,1.8,-8.5,61.8*,173.6,3.3
COc1ccc(OCCCC(=O)Nc2ccc(N3CCCCC3)cc2)cc1,21.5,2.7,1.5,-1.8,45.4,1.6
N#CC1C(=O)NC(c2ccccc2)=CC1c1ccccc1 (centres undefined),.,3.3,0.8,.,.,.
O=C(Nc1ccc2oc(=O)ccc2c1)c1ccco1,12.3,-20.8,-7.0,-2.6,-29.5,-2.1
SMILES,AI-2 QS mod,NR3A LBD binder,Cardio protect,AHR act,Mot1-301 SUMO,NTR1 ag
CCOc1ccc(Br)cc1S(=O)(=O)Nc1ccc(C(=O)OCC(=O)Nc2ccc(C#N)cc2)cc1,25.2,14.2*,-6.5,-1.3,7.0,3.5
Cc1cc(-c2cccc([N+](=O)[O-])c2)nc2ccc3ccccc3c12,7.3,26.7*,-0.8,12.2,-19.8,6.3
O=C(COC(=O)CNC(=O)c1ccccc1)Nc1ccc(Cl)cn1,.,-1.0,2.1,0.5,-5.0,0.3
Cc1ccc(-c2nc3ccccc3[nH]2)s1,13.9,-4.5,-19.4,54.9*,24.9,-1.1
Cc1ccc(O)c(NC(=O)c2ccco2)c1,14.6,1.8,0.1,10.6,-4.2,-1.1
CCN(CC)CCn1c2c(c(SCC(=O)Nc3nccs3)nc1=O)CCCC2,16.2,2.8,5.2,1.5,4.3,0.3
Cc1ccc(C2=NNC(=O)C(c3ccc(Cl)cc3)C2)cc1 (centres undefined),-83.9*,-2.9,-13.8,3.7,426.1,2.3
COc1ccc(CNc2cc(C)ccn2)cc1,36.1,10.4*,0.1,2.3,-11.5,1.2
O=C(CCCN1C(=O)/C(=C/c2cccs2)SC1=S)Nc1cccc(O)c1,17.7,13.6*,-6.9,0.6,5.0,4.7
CCCCN(CCCC)S(=O)(=O)c1ccc(NS(=O)(=O)c2ccc(NC(C)=O)cc2)cc1,.,12.8*,-1.3,-3.1,0.3,4.4
CCCOc1ccc(C(=O)NCCC(=O)NCCCC(=O)O)cc1,0.9,-3.8,4.5,0.1,5.0,0.5
O=C(N/N=C\c1cccc(Cl)c1)c1ccc(Cn2cc(Br)c([N+](=O)[O-])n2)o1,26.8,12.4*,5.8,28.4,-11.9,0.9
CSc1ccccc1OCc1cc(C(=O)NC(C)Cc2cccc(C)n2)no1 (centres undefined),-8.5,3.2,2.3,52.6*,6.9,0.6
COc1ccccc1N(C(C)=O)c1nc(C)cc(C)c1C#N,14.0,18.7*,0.6,47.6*,-0.1,-0.3
COc1ccc(S(=O)(=O)N2CCOCC2)cc1NC(=O)COc1ccc(C)cc1,.,17.6*,-0.3,-0.9,-5.6,-1.3
CC1CCCN(S(=O)(=O)c2ccc(S(=O)(=O)N3CCCN(Cc4ccccc4)C3)cc2)C1 (centres undefined),17.8,-2.2,2.2,.,.,.
C/C(=N\NC(=O)c1cc(C)nc2ccccc12)c1cccc(Cl)c1,11.3,0.9,-3.0,10.2,3.0,-1.3
CC(=O)c1ccc(NC(=O)CSc2ccsc2[N+](=O)[O-])cc1,11.1,11.8*,3.9,.,.,.
O=C(O)C(=O)/C(=C\c1ccccc1)c1ccc2ccccc2n1,33.2,-1.3,-1.1,47.6*,2.5,2.1
Cn1c(CNC(=O)CCNC(=O)c2cccc(Cl)c2)cc(=O)n(C)c1=O,22.5,12.5*,-1.6,0.9,-17.2,-1.0
CCOc1ccc(NC(=O)CN(C)C(=O)c2cc(-c3ccc(OC)cc3)nc3ccccc23)cc1OCC,24.7,6.3,24.6,5.4,-2.7,5.1
CCCCNC(=O)C(=O)Nc1cc2c3c(c1)CCC(=O)N3CCC2,3.5,1.7,3.3,7.7,-2.2,3.9
CC(=O)NC(c1cccc(F)c1)c1nc(/C=C/c2ccccc2)cs1 (centres undefined),.,.,3.0,.,.,.
Cc1cc(C)c(S(=O)(=O)Cc2ccccc2)c(Cl)n1,-0.1,-0.7,7.8,22.9,-7.4,-0.2
CCOC(=O)C(C)/C(C)=N/NC(=O)c1cc2ccccc2cc1O (centres undefined),9.5,-2.9,60.6*,7.9,-16.3,1.1
COc1ccc2[nH]c(=O)c(-c3nnn(-c4ccc(F)cc4)n3)cc2c1,-2.0,-2.1,56.0*,15.6,7.0,-0.3
COc1nc(-c2ccccc2)cc(-c2ccccc2)n1,2.7,1.0,11.4,63.2*,-11.2,4.2
